# Records with an inconclusive call do not appear. Entries that show only a call come without a potency. Values without a mark were called inactive. Calls of active or inactive are those of the source. The call rests on the fitted dose curve; in most records, active means well fitted cell-killing curve with a large enough effect; inconclusive means small, poorly fitted or top-dose-only effect, or effect the other way; inactive means flat fitted curve, though single readings scatter.
# Key:
# Test in all cases: Primary qHTS to identify gynecologic anti-cancer compounds using libraries of approved drugs and bioactive compounds (AID 1345084); further: nearly all actives have a fitted effect of over 55% in size
# [1] = system: C33A; conditions: Gynecologic cancer cell panel viability, ATPlite luminescence, 48 h; series mostly up to 57.5 µM
# Method in brief: (§1)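 Five-concentration response, 48 h; readout is ATP-driven luciferase luminescence.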
# [2] = system: CAOV3; conditions: Gynecologic cancer cell panel viability, ATPlite luminescence, 48 h; series mostly up to 57.5 µM
# Method in brief: as §1
# [3] = system: CASKI; conditions: Gynecologic cancer cell panel viability, ATPlite luminescence, 48 h; series mostly up to 57.5 µM
# Method in brief: as §1
# [4] = system: Es-2; conditions: Gynecologic cancer cell panel viability, ATPlite luminescence, 48 h; series mostly up to 57.5 µM
# Method in brief: as §1
# [5] = system: HeLa; conditions: Gynecologic cancer cell panel viability, ATPlite luminescence, 48 h; series mostly up to 57.5 µM
# Method in brief: as §1
# [6] = system: Hek293T; conditions: Gynecologic cancer cell panel viability, ATPlite luminescence, 48 h, control line for the selectivity index; series mostly up to 57.5 µM
# Method in brief: as §1
# [7] = system: JEG-3; conditions: Gynecologic cancer cell panel viability, ATPlite luminescence, 48 h; series mostly up to 57.5 µM
# Method in brief: as §1
# [8] = system: PA-1; conditions: Gynecologic cancer cell panel viability, ATPlite luminescence, 48 h; series mostly up to 57.5 µM
# Method in brief: as §1
# [9] = system: SKOV3; conditions: Gynecologic cancer cell panel viability, ATPlite luminescence, 48 h; series mostly up to 57.5 µM
# Method in brief: as §1
# [10] = system: Tov-21-G; conditions: Gynecologic cancer cell panel viability, ATPlite luminescence, 48 h; series mostly up to 57.5 µM
# Method in brief: as §1
# [11] = system: Tov112D; conditions: Gynecologic cancer cell panel viability, ATPlite luminescence, 48 h; series mostly up to 57.5 µM
# Method in brief: as §1
# [12] = system: OV90; conditions: Gynecologic cancer cell panel viability, ATPlite luminescence, 48 h; series mostly up to 57.5 µM
# Method in brief: as §1
# Potency means the concentration at half of the fitted maximal effect.
structure (smiles),measurement,setting,value
C[C@@H]1O[C@@H](O[C@H]2[C@H](O[C@H]3CC[C@@]4(C)C(CC[C@]5(C)C4C=C[C@]46OC[C@@]7(CCC(C)(C)C[C@H]74)[C@@H](O[C@@H]4O[C@@H](C)[C@H](O)[C@@H](O)[C@H]4O)C[C@]65C)[C@]3(C)CO)O[C@H](CO)[C@@H](O)[C@@H]2O[C@@H]2O[C@H](CO)[C@@H](O)[C@H](O)[C@H]2O)[C@H](O)[C@H](O)[C@H]1O (some centres not stated),"activity change, negative = cytotoxicity",[1],-27.7% [at 11.6 µM]
same,"activity change, negative = cytotoxicity",[2],9.8% [at 11.6 µM]
same,"activity change, negative = cytotoxicity",[3],-9.63% [at 11.6 µM]
same,"activity change, negative = cytotoxicity",[4],-13.3% [at 11.6 µM]
same,"activity change, negative = cytotoxicity",[5],21.7% [at 11.6 µM]
same,"activity change, negative = cytotoxicity",[6],-8.24% [at 11.6 µM]
same,"activity change, negative = cytotoxicity",[7],-15.7% [at 11.6 µM]
same,"activity change, negative = cytotoxicity",[8],2.51% [at 11.6 µM]
same,"activity change, negative = cytotoxicity",[9],-8.52% [at 11.6 µM]
same,"activity change, negative = cytotoxicity",[10],-2.59% [at 11.6 µM]
same,"activity change, negative = cytotoxicity",[11],-0.84% [at 11.6 µM]
COc1ccc2nc(-c3cc(OC)c(OC)c(OC)c3)cc(C(=O)NCC(=O)Nc3ccc(C(C)=O)cc3)c2c1,Potency,[1],inactive
same,Potency,[2],inactive
same,Potency,[3],inactive
same,Potency,[4],inactive
same,Potency,[5],inactive
same,Potency,[6],inactive
same,Potency,[12],inactive
O=C1COC2(CCN(S(=O)(=O)c3ccc(-c4ccc5cccnc5c4)cc3)CC2)CN1C1CC1,Potency,[1],inactive
same,Potency,[2],inactive
same,Potency,[3],inactive
same,Potency,[4],inactive
same,Potency,[5],inactive
same,Potency,[6],inactive
same,Potency,[7],inactive
same,Potency,[8],inactive
same,Potency,[9],inactive
same,Potency,[10],inactive
same,Potency,[11],inactive
COc1cc(CN(CCN)C(=O)c2cccs2)ccc1OCc1ccccc1,Potency,[1],inactive
same,Potency,[2],inactive
same,Potency,[3],inactive
same,Potency,[4],inactive
same,Potency,[5],inactive
same,Potency,[6],inactive
same,Potency,[7],inactive
same,Potency,[8],inactive
same,Potency,[9],inactive
same,Potency,[10],inactive
same,Potency,[11],inactive
CCc1cccc(CC)c1-n1c(C=C(C)C)c(C(=O)N2CCNCC2)cc(-c2nc(-c3ccc(C(F)(F)F)cc3)cs2)c1=O,Potency,[1],inactive
same,Potency,[2],inactive
same,Potency,[3],inactive
same,Potency,[4],inactive
same,Potency,[5],inactive
same,Potency,[6],inactive
same,Potency,[7],inactive
same,Potency,[8],inactive
same,Potency,[10],inactive
same,Potency,[11],inactive
CCC(CC)C(=O)OC12C(OC(=O)C(C)C)C(C)C3(O)C(C=C(CO)CC4(O)C(=O)C(C)=CC43)C1C2(C)C (configuration not stated),Potency,[1],inactive
same,Potency,[2],inactive
same,Potency,[3],inactive
same,Potency,[4],70.8 nM (active)
same,Potency,[5],inactive
same,Potency,[6],inactive
same,Potency,[7],inactive
same,Potency,[8],inactive
same,Potency,[9],inactive
same,Potency,[10],inactive
same,Potency,[11],inactive
C[C@H]1CO[C@@H]2Cn3cc(C(=O)NCc4ccc(F)cc4F)c(=O)c(O)c3C(=O)N12,Potency,[1],inactive
same,Potency,[2],inactive
same,Potency,[3],inactive
same,Potency,[4],inactive
same,Potency,[5],inactive
same,Potency,[6],inactive
same,Potency,[12],inactive
same,Potency,[8],inactive
same,Potency,[9],inactive
same,Potency,[11],inactive
CN1CCC(c2cn(C)c3ccc(OS(=O)(=O)c4c(F)cccc4F)cc23)CC1,Potency,[1],inactive
same,Potency,[2],inactive
same,Potency,[3],inactive
same,Potency,[4],inactive
same,Potency,[5],inactive
same,Potency,[6],inactive
same,Potency,[7],inactive
same,Potency,[8],inactive
same,Potency,[10],inactive
same,Potency,[11],inactive
CCC(CC)(NC(=O)C(C)C)C(=O)N[C@@H](CCCN=C(N)N)C(=O)NC1(C(=O)NC(c2ccc(F)cc2)c2ccc(F)cc2)CCCC1,Potency,[1],inactive
same,Potency,[2],inactive
same,Potency,[3],inactive
same,Potency,[4],inactive
same,Potency,[5],inactive
same,Potency,[6],inactive
same,Potency,[7],inactive
same,Potency,[8],inactive
same,Potency,[9],inactive
same,Potency,[10],inactive
same,Potency,[11],inactive
O=C(Nc1ccc(Cl)cc1)Nc1cccc(-c2cccc(N3CCCC3)n2)c1,Potency,[1],inactive
same,Potency,[2],inactive
same,Potency,[3],inactive
same,Potency,[4],inactive
same,Potency,[5],inactive
same,Potency,[6],inactive
same,Potency,[12],inactive
same,Potency,[8],inactive
same,Potency,[9],inactive
same,Potency,[10],inactive
same,Potency,[11],inactive
CC(=O)OC1CC(O)(C(C)C)C2C(OC(=O)c3ccc(O)cc3)C=C(C)C(=O)CC12C (configuration not stated),Potency,[1],inactive
same,Potency,[2],inactive
same,Potency,[3],inactive
same,Potency,[4],inactive
same,Potency,[5],inactive
same,Potency,[6],inactive
same,Potency,[7],inactive
same,Potency,[8],inactive
same,Potency,[9],inactive
same,Potency,[10],inactive
same,Potency,[11],inactive
O=S(=O)(Nc1ccccc1N1CCCCC1)c1ccc(Cl)s1,Potency,[1],inactive
same,Potency,[2],inactive
same,Potency,[3],inactive
same,Potency,[4],inactive
same,Potency,[5],inactive
same,Potency,[6],inactive
same,Potency,[7],inactive
same,Potency,[8],inactive
same,Potency,[9],inactive
same,Potency,[10],inactive
same,Potency,[11],inactive
Cc1cc(CS(=O)(=O)c2ccccc2)cc(OCc2ccc(CN3CCCC3CO)cc2)c1 (configuration not stated),Potency,[1],inactive
same,Potency,[2],inactive
same,Potency,[3],inactive
same,Potency,[4],inactive
same,Potency,[5],inactive
same,Potency,[6],inactive
same,Potency,[7],inactive
same,Potency,[8],inactive
same,Potency,[10],inactive
same,Potency,[11],inactive
CCNC1(C(N)=O)CN(c2nc(C)nc3c(-c4ccc(Cl)cc4)c(-c4ccccc4Cl)nn23)C1,Potency,[1],inactive
same,Potency,[2],inactive
same,Potency,[3],inactive
same,Potency,[4],inactive
same,Potency,[5],inactive
same,Potency,[6],inactive
same,Potency,[7],inactive
same,Potency,[8],inactive
same,Potency,[9],inactive
same,Potency,[10],inactive
same,Potency,[11],inactive
CCOC(=O)C1=Cc2ccc(C(F)(F)C(F)(F)F)cc2N=C(N)C1,Potency,[1],inactive
same,Potency,[2],inactive
same,Potency,[3],inactive
same,Potency,[4],inactive
same,Potency,[5],inactive
same,Potency,[6],inactive
same,Potency,[12],inactive
same,Potency,[8],inactive
same,Potency,[9],inactive
same,Potency,[10],inactive
same,Potency,[11],inactive

# Source: PubChem BioAssay (NCATS)
